Among all 410,000 compounds or so, about 6,400 (1.6%) were called active. About 20% were inconclusive and are not listed. The call rests on the fitted dose curve; in most records, active means well fitted inhibition curve with a large enough effect; inconclusive means small, poorly fitted or top-dose-only effect; inactive means no such curve, though single readings can be large or run the other way. Many of the other results were omitted from the sample, so actives are more common in it than they were.
biological target: Glucagon-like peptide 1 receptor (Homo sapiens) (UniProt P43220); experiment: qHTS of GLP-1 Receptor Inverse Agonists (Inhibition Mode); conditions: HEK293 GLP-1R CRE-luciferase, luminescence, 24 h, GLP-1R form is constitutively active; series mostly up to 38.3 µM; activity change, negative = inhibition: at the top concentration; further: nearly all actives have a fitted effect of over 55% in size
Procedure, shortened: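 Seeding at 200 cells/uL, 12 h culture, 24 hr compound treatment, then luciferase reagent and a luminescence read; cells are HEK293 stably expressing a constitutively active GLP-1R plus cAMP-responsive luciferase.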
On the % scale 0 is the no-effect control and ±100 the full control effect; potency means the concentration at half of the fitted maximal effect.

Glucagon-like peptide 1 receptor (Homo sapiens), sequence (P43220 whole entry, looked up): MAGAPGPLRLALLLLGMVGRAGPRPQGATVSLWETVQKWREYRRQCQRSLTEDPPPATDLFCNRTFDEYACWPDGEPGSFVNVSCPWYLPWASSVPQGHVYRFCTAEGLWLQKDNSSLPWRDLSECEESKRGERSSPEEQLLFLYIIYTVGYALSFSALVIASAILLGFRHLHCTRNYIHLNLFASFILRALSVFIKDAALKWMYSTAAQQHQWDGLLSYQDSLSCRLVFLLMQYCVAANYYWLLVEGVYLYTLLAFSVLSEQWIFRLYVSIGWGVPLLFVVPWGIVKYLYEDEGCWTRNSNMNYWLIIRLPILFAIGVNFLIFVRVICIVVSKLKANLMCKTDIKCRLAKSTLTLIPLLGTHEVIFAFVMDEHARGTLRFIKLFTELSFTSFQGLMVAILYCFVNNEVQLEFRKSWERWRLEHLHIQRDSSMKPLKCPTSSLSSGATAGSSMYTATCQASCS

Activity change, negative = inhibition, inactive:
CCCCCCCCN1C(=O)[C@H](CC(=O)NCC23CC4CC(CC(C4)C2)C3)C[C@@]2(C(=O)OC)CCCCC=C12 -8.58%
CCNC(=O)C1(C)CCN(C(=O)c2ccccc2)C1 (configuration not stated) 20.5%
CCOC1=C2[C@@H](CN(S(=O)(=O)c3ccc(C)cc3)[C@H]2c2ccccc2F)[C@H]2C(=O)N(Cc3ccccc3)C(=O)[C@H]2C1 -39.2%
CCCNC(=O)c1cc(C2CCCN(C(=O)c3ccc4c(c3)CCO4)C2)on1 (configuration not stated) 0.506%
O=C(Cn1c(=O)nc(-c2ccccc2)c2cc(Cl)ccc21)NCc1ccc(Cl)cc1 -8.05%
COc1ccc(-c2cn3cccnc3n2)cc1 20.6%
CCN(Cc1cc2cc(C)ccc2[nH]c1=O)S(=O)(=O)c1ccccc1 0%
COc1ccc(NC(=O)c2sc3nc(C)nc(N4CCN(c5ccccn5)CC4)c3c2C)c(OC)c1 9.53%
CC1=C(C(=O)N2CCOCC2)CC(CC(=O)NCc2cccs2)C(=O)N1CCCN1CCCC1=O (configuration not stated) 8.47%
CCN(CC)S(=O)(=O)c1ccc(-c2cn3ccc(C)cc3n2)cc1 15.4%
Cc1ccc([C@H]2N[C@]3(CCCN(Cc4ccccc4)C3=O)[C@H]3C(=O)N(Cc4ccccc4)C(=O)[C@@H]23)cc1 -28.2%
O=C1CCC(=O)N1CCC(=O)N(C(=O)NC1CCCCC1)C1CCCCC1 9.57%
Cn1c(Nc2ccc(F)cc2)nc2cc(-c3ccsc3)sc2c1=O 13.3%
O=C(NCc1ccccc1)C(c1ccc(F)cc1)N1CCN(C(=O)C2CCCO2)CC1 (configuration not stated) 14.2%
CO[C@@H]1CN(C)C(=O)c2cc(NC(=O)Nc3cc(F)ccc3F)ccc2OC[C@H](C)N(C(=O)c2ccccn2)C[C@@H]1C 12.7%
Oc1ccc(-c2nc3ccc(Cl)cn3c2Nc2ccc3c(c2)OCO3)cc1 5.13%
Cc1nc2ccc(NC(=O)C3CCCCC3)cc2s1 7.04%
CC(=O)Nc1ccc(CNc2nc(NCCN(C)C)nc3cc(-c4ccccc4)sc23)cc1 -27.5%
CCc1ccccc1NC(=O)NCCN1CCCCC1 11.2%
COc1ccc(CCNC(=O)C(=O)NCC2CCCN2S(=O)(=O)c2cccs2)cc1OC (configuration not stated) 12.1%
CCC(=O)c1ccc(OCC(=O)N(CC)CC2COc3ccccc3O2)cc1 (configuration not stated) -21.6%
COCCNC(=S)N(Cc1cccnc1)Cc1ccc(OC)c(OC)c1 14.6%
COc1ccc(CNC2CCCCC2)cc1 9.28%
O=C(Nc1ccc(N2CCOCC2)cc1)c1cccc2c(-c3ccc(F)c(F)c3)coc12 6.21%
CC(=O)Nc1ccc(OCC(O)CN2CCN(c3ccccc3Cl)CC2)cc1 (configuration not stated) -43.5%
Cc1[nH]c2ccccc2c1C(=O)C(=O)NCc1nnnn1-c1cccc(F)c1 9.36%
COc1ccc(C(O)C(O)(C(=O)OC(C)C)c2ccc(C)cc2)cc1 (configuration not stated) 1.49%
O=C(Nc1ccc(OCCO)cc1)c1csc([C@H]2C[C@H](O)[C@@H](CO)O2)n1 14.8%
CCOc1ccc2[nH]c(=O)c(CN(CCCO)S(=O)(=O)c3ccc(F)cc3)cc2c1 -22.2%
Cc1ccc(F)c(S(=O)(=O)NC(=O)C2(C)CCN2C(=O)c2ccco2)c1 (configuration not stated) 24.1%
CCN(CCN(C)C)C(=O)c1ccc2nc(C)c(N(C)C(=O)CCc3ccccc3)n2c1 12.2%
Cc1cc2c3ccccc3[nH]c(=O)n2n1 23.2%
O=c1cc(CN2CCN(c3cccc(Cl)c3)CC2)c2cc3c(cc2o1)CCCC3 0%
COCCNc1ncnc2c1c(-c1ccccc1)cn2-c1ccc(C)c(Cl)c1 2.32%
O=C1NC(O)CCN1C1CC(O)C(CO)O1 (configuration not stated) 16.9%
O=C(Nc1nnc([C@H]2C[C@H](O)[C@@H](CO)O2)s1)c1cccc(Cl)c1 -12.3%
CCc1nc2c(OCCOc3ccccc3)cccn2c1N(C)C(=O)c1ccc(OC)cc1 10.8%
O=C1c2ccccc2C(=O)c2c1cccc2N1CCN(CCO)CC1 0%
COCCNC(=S)N/N=C/c1c(C)[nH]c2ccccc12 -22.1%
COCCOCCn1cnc2ccccc21 6.82%
O=C(Nc1nnc(-c2ccccc2F)s1)c1ccccc1F 42.3%
COc1cccc(NC(=O)N(C)C[C@@H]2Oc3ncc(Br)cc3C(=O)N([C@@H](C)CO)C[C@H]2C)c1 0.452%
O=C(c1cccs1)N1CCN(Cc2ccc3c(c2)OCO3)CC1 -17.2%
COC(=O)C[C@@H]1C=C[C@@H](NC(=O)c2cccnc2)[C@@H](CO)O1 -5.33%
Nc1nc2ncccn2c1-c1ccccc1 -1.5%
Cc1cccc(NS(=O)(=O)c2ccc(C)c(C(=O)NCc3cccnc3)c2)c1 -16.4%
C[C@@H]1CN([C@@H](C)CO)C(=O)CCCn2nncc2CO[C@@H]1CN(C)S(=O)(=O)c1ccc(-c2ccccc2)cc1 2.95%
Cc1cc(Cl)ccc1NC(=O)Cc1ccc(NC(=O)N2CCCCc3ccccc32)cc1 1.66%
Cc1ccc(S(=O)(=O)CC(=O)NC(C)c2ccccc2)cc1 (configuration not stated) -15.5%
CCNC(=O)CN(c1ccc(C)cc1)S(=O)(=O)c1ccc(SC)cc1 -13.4%
COc1ccc(S(=O)(=O)NC(=O)C2(C)CCN2C(=O)c2ccccc2CCc2ccccc2)cc1 (configuration not stated) -12.1%
COc1ccc(NC(=O)CN2C(=O)C(c3ccccc3)=NC23CCCCCC3)cc1OC -8.64%
CC1(C(=O)NS(=O)(=O)c2ccccc2)CCN1C(=O)C1CCCCC1 (configuration not stated) -3.17%
CCC1OC(C2CC2)CC2=C1C(=O)OC(C)(C)O2 (configuration not stated) 14.6%
COc1ccccc1N(C)S(=O)(=O)c1ccc(C(=O)N2CCC(C(N)=O)CC2)cc1 0.999%
CSCc1nnc(NC(=O)c2ccc(S(=O)(=O)N3CCCCC3C)cc2)o1 (configuration not stated) -34%
CC1(C(=O)Nc2ccc3c(c2)OCCO3)CSCC(=O)N1CCOc1ccccc1 (configuration not stated) -16.3%
CCN([C@H](CO)C(C)C)S(=O)(=O)c1ccccc1Br -6.5%
CCOc1ccc(CCNC(=O)COC(=O)c2ccc(C)c(S(=O)(=O)N3CCOCC3)c2)cc1OCC 3.97%
O=C(C[C@H]1C[C@H]2c3cc(NS(=O)(=O)c4ccc(F)cc4)ccc3O[C@H]2[C@H](CO)O1)NCc1cc(F)ccc1F -2.89%
CC(=O)N1Cc2cc(C(=O)NCc3cccc(F)c3)nc(-c3cccc(C4=CCCC4)c3)c2[C@H]1CCO -8.88%
COc1cc(C(C)=O)ccc1OC(=O)CN1C(=O)c2ccccc2C1=O 18.4%
CCCS(=O)(=O)N1CCC(CCOc2ccccc2)(C(=O)OCC)CC1 -4.3%
CC1(C(=O)NS(=O)(=O)c2cccc(F)c2)CCN1C(=O)c1cccc2ccccc12 (configuration not stated) 25.7%
CC(NC(=O)CN1CCN(Cc2ccc(Cl)cc2)C1=O)c1ccc2c(c1)OCCO2 (configuration not stated) -23.5%
C[C@]12c3[nH]c4ccc(Cl)cc4c3CCN1C(=O)[C@@H](CC(=O)NCCCn1ccnc1)C[C@@H]2C(=O)N1CCOCC1 2.69%
CCN(CC)CCNC(=O)c1ccc(NC(=O)c2c(F)cccc2Cl)cc1 -15.9%
O=C(C[C@H]1CC[C@H]2[C@@H](COC[C@H](O)CN2C(=O)c2ccccn2)O1)N1CCN(c2ccccc2)CC1 0.39%
Cc1nc2ccccn2c(=O)c1NC(=O)c1ccc(Br)o1 14.8%
CN(Cc1c(F)cccc1Cl)C(=O)COC(=O)Cn1cnc2ccccc2c1=O 8.86%
O=C(CCN1CCCCC1)Nc1ccc(F)c(F)c1 0.244%
Cc1cc(Br)ccc1NC(=O)CCCOc1cc(=O)n(C)c2ccccc12 7.24%
CC(C)(C)C(=O)c1c(N)[nH]c(C(=O)c2ccccc2)c1-c1ccc(F)cc1 -9.81%
CCN1CCCC1CNC(=O)c1cc2c(=O)n(C)c3ccccc3c2n1C (configuration not stated) 2.81%
COc1ccccc1-c1n[nH]nc1C1=CC(=O)CC(C)(C)C1 -11.7%
COC(=O)c1ccc(CN2C(=O)C(Cc3ccccc3)ON=C2c2ncccc2C)o1 (configuration not stated) 23.9%

Potency, active:
Oc1ccc(Br)cc1/C=N/Nc1ccccn1 2.82 µM
COc1ccc(-c2cn3ccc(C)cc3n2)cc1 6.31 µM
CCCOc1ccc(NC(=O)CC2C(=O)N(C)C(=S)N2Cc2ccc3c(c2)OCO3)cc1 (configuration not stated) 10 µM
Cc1ccc(Oc2nc(-c3ccccn3)nc3ccccc23)cc1 5.01 µM
COc1cccc2sc(N(CCCN(C)C)C(=O)C(c3ccccc3)c3ccccc3)nc12 5.62 µM
CCN1CCCC1CNC(=O)c1ccc2c(c1)NC(=O)/C(=C\c1ccccc1F)S2 (configuration not stated) 11.2 µM
N=C(N)SCc1cccc2ccccc12 10 µM
O=S(=O)(O)c1nc2ccccc2n1Cc1ccc(Cl)cc1Cl 10 µM
O=C(C1CCN(S(=O)(=O)c2ccc(Br)s2)CC1)N1CCN(C2CCCCC2)CC1 10 µM
Cc1cccc(C)c1N1CCN(S(=O)(=O)N2CCCCC2)CC1 10 µM
OC[C@@H]1CN(Cc2ccc(-c3ccccc3)cc2)C[C@H](n2cnc3c(NC4CCCC4)ncnc32)O1 8.91 µM
O=C(NCc1ccc2c(c1)CCN2C(=O)c1ccccc1)Nc1cc(F)ccc1F 10 µM
Cc1c(C)n(Cc2ccc(Cl)cc2)c2ccc(C(=O)NCCCN3CCOCC3)cc12 1.12 µM
CN(C)S(=O)(=O)N1CCC(Oc2cccc(C(=O)NCCCC3CCCC3)c2)CC1 10 µM
CCN(CC)P(=O)(Nc1ccc(SC(F)F)cc1)c1ccc(N(C)C)cc1NC(=O)c1ccco1 (configuration not stated) 2.51 µM
CCCCCOc1ccc(CSC2=NCCN2)cc1[N+](=O)[O-] 3.98 µM
CCc1cccc(C)c1N1C(=O)CN(Cc2ccccc2)C1=S 5.62 µM
O=C1[C@H]2[C@@H](c3ccc(F)cc3)N3C(=O)N(c4ccc(C(F)(F)F)cc4)C(=O)[C@@]3(Cc3ccccc3)[C@H]2C(=O)N1C1CCCCC1 2.24 µM
COc1ccc(OC)c(C(=O)NC2CCCc3c2cnn3-c2cc(C)cc(C)c2)c1 (configuration not stated) 10 µM
Cc1cccc(NC(=S)NCCc2ccc(Cl)cc2)c1C 5.62 µM

Potency, inactive:
CCN(CC)C(=O)CN(c1cccc(OC)c1)S(=O)(=O)c1ccc(C)cc1
